Data as given in the supplement of paper PMC10849652.
Of roughly 7,900 targets only a part is listed; those with a hit were picked by preference. About 0.6% of all pairs of compound and target were hits. A number with no mark means an inactive call.

Tests used:
Assay in all cases: log2 fold change, soluble protein after heating vs DMSO (PISA); higher = thermal stabilisation; K562 cells, 10 uM, 30 min; active = over 0.2 and 3.5 SD of the protein, either way, in both replicates (recomputed)
[1] = compound: C#Cc1cccc(Nc2ncnc3cc(OCCOC)c(OCCOC)cc23)c1 [erlotinib]
In short: (§1)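 K562 cells at 2×10^6 cells/mL were exposed to 10 μM compound for 30 min, then aliquots were heated for 3 min across 48°C-58°C, pooled, and extracted in PBS containing 0.5% NP-40 at 4°C. The supernatant after 21,000xg for 90 min was taken as soluble protein and measured by TMTpro 16plex LC-MS/MS with channel sums equalised. Thermal stability is reported relative to control samples, with values from duplicates. Fold changes are given on a log2 scale.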

[2] = compound: C/C(=N\NC(=O)C1=CC(=CC=C1)S(=O)(=O)N2CCOCC2)/C3=C(C=CC(=C3)Cl)O
In short: as §1

[3] = compound: C1=CC(=C(C=C1Cl)C2=NC3=NC=CN=C3C(=N2)NC4=CC=NC=C4)F
In short: as §1

[4] = compound: C1=CC(=CC=C1C2=NC3=C(N2)C=C(C=C3)C(=O)N)OC4=CC=C(C=C4)Cl
In short: as §1

[5] = compound: C1=CC2=C(C=CC(=C2)/C=C\3/C(=O)NC(=NCC4=CC=CS4)S3)N=C1
In short: as §1

[6] = compound: C1=CC2=NC=CN=C2C=C1/C=C/3\C(=O)NC(=O)S3
In short: as §1

[7] = compound: C1=CC=C(C=C1)C2=NC(=C(N2)C3=CC=NC=C3)C4=CC(=C(C=C4)Cl)O
In short: as §1

[8] = compound: C1=CC=C2C(=C1)C3=NNC4=CC=CC(=C43)C2=O
In short: as §1

[9] = compound: C1CCN(C1)C(=O)NC2=CC=CC(=C2)NC3=NC=C(C(=N3)NCCC4=CN=CN4)Br
In short: as §1

[10] = compound: C1CN(CCC1(CC2=CC=C(C=C2)Cl)N)C3=NC=NC4=C3C=CN4
In short: as §1

[11] = compound: C1COCCN1CCN2C3=CC=CC=C3N=C2NC(=O)C4=CC(=CC=C4)[N+](=O)[O-] [IRAK-1-4 Inhibitor I]
In short: as §1

[12] = compound: C=CC(=O)N1CCC[C@@H](n2nc(-c3ccc(Oc4ccccc4)cc3)c3c(N)ncnc32)C1 [ibrutinib]
In short: as §1

[13] = compound: CC(=O)c1cnc2ccc(-c3cc(Cl)c(O)c(Cl)c3)nc2c1N[C@H]1CC[C@H](CN(C)C)CC1
In short: as §1

[14] = compound: CC(C)(C)Cn1c(N)nc2ccc(-c3[nH]c(C(C)(C)C)nc3-c3ccc(F)cc3)nc21 [ralimetinib]
In short: as §1

[15] = compound: CC(C)(O)CC(=O)NCCn1ccc2ncnc(Nc3ccc(Oc4cccc(C(F)(F)F)c4)c(Cl)c3)c21
In short: as §1

[16] = compound: CC(C)C1=C2N=C(C=C(N2N=C1)NCC3=CC=CC=C3)NCCCCCCN
In short: as §1

[17] = compound: CC(C)C[C@@H](C=O)NC(=O)[C@H](CC(C)C)NC(=O)[C@H](CC(C)C)NC(=O)OCc1ccccc1
In short: as §1

[18] = compound: CC(C)N(C[C@H]1O[C@@H](n2cnc3c(N)ncnc32)[C@H](O)[C@@H]1O)[C@H]1C[C@@H](CCc2nc3cc(C(C)(C)C)ccc3[nH]2)C1 [pinometostat]
In short: as §1

[19] = compound: CC1=C(C(CC(=O)N1)C2=CC=C(C=C2)C(F)(F)F)C(=O)NC3=C(C=C4C(=C3)C=NN4)F
In short: as §1

[20] = compound: CC1=C(C2=C(C=C1)C(=O)C3=CC=CC=C3N2CCCN)C
In short: as §1

UniProt Q9BVS4, sequence (Q9BVS4 whole entry, looked up): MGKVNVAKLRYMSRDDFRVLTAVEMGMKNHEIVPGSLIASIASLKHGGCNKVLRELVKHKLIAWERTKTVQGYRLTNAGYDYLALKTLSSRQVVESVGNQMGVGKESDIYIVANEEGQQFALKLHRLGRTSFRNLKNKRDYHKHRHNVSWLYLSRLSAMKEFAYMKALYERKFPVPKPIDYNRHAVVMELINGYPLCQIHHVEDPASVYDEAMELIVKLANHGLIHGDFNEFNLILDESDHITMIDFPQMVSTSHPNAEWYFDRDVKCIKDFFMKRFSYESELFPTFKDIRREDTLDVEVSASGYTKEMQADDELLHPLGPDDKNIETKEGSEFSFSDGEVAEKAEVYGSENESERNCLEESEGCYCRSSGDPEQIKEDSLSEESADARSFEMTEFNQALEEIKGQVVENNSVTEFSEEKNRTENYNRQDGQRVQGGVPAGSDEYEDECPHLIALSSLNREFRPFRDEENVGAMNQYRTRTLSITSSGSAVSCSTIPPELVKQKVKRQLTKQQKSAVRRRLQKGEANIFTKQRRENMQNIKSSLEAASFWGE
UniProt Q15382, sequence (Q15382 whole entry, looked up): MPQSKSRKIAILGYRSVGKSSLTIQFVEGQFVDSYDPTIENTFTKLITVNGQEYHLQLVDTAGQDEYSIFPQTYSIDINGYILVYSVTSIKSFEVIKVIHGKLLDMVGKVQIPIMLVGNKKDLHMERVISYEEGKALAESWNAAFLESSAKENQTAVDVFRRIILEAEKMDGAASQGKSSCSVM
UniProt Q8NBN7, sequence (Q8NBN7 whole entry, looked up): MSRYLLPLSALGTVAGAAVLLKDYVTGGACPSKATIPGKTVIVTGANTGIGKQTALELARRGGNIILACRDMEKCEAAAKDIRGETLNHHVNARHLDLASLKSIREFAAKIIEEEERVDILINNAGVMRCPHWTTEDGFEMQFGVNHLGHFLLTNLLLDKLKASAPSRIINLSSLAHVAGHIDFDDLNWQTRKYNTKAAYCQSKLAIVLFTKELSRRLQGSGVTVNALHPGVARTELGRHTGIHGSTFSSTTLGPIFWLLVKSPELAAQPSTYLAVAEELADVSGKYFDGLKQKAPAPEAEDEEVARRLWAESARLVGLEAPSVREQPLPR
UniProt P52306, sequence (P52306 whole entry, looked up): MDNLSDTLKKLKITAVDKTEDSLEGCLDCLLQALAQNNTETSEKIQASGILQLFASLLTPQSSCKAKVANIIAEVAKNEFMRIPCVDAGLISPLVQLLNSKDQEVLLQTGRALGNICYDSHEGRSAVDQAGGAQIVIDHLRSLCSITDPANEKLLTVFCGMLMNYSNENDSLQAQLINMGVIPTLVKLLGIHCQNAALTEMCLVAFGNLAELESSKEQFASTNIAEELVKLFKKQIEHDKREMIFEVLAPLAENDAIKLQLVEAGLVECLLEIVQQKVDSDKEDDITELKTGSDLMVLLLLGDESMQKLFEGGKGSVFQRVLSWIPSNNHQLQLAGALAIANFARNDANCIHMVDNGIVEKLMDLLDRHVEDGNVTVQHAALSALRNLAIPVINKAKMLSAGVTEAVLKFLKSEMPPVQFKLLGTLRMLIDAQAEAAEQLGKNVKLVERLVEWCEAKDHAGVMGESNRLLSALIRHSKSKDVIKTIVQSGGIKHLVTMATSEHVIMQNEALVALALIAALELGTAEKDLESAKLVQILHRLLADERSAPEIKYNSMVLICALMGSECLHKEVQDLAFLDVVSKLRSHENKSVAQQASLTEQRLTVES
UniProt Q8TBN0, sequence (Q8TBN0 whole entry, looked up): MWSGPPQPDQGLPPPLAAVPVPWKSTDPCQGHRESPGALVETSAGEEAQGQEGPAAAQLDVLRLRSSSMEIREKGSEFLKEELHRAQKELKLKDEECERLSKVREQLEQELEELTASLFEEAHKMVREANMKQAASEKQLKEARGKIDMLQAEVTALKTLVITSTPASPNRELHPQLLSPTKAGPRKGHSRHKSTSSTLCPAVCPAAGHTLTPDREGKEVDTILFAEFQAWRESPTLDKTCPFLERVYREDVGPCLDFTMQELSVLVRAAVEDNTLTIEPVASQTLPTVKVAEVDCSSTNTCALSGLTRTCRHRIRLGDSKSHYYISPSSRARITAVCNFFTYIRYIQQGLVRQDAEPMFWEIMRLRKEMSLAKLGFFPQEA
UniProt Q99719, sequence (Q99719 whole entry, looked up): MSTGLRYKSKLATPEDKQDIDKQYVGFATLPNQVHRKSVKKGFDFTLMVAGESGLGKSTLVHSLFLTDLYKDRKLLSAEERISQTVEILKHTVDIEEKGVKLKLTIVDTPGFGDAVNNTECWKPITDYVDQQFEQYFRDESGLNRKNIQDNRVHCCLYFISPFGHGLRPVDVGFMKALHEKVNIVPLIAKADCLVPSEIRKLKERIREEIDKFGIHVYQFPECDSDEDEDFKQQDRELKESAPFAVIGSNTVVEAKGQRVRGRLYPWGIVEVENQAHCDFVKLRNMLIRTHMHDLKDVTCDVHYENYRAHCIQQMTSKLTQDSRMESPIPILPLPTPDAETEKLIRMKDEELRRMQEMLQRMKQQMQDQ
UniProt P61586, sequence (P61586 whole entry, looked up): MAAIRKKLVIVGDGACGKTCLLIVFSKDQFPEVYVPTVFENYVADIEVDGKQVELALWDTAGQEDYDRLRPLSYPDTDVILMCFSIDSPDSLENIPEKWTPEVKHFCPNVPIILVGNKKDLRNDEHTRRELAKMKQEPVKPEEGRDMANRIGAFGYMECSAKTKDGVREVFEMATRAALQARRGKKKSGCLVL

Row | Target | log2 fold change [1] | log2 fold change [2] | log2 fold change [3] | log2 fold change [4] | log2 fold change [5] | log2 fold change [6] | log2 fold change [7] | log2 fold change [8] | log2 fold change [9] | log2 fold change [10] | log2 fold change [11] | log2 fold change [12] | log2 fold change [13] | log2 fold change [14] | log2 fold change [15] | log2 fold change [16] | log2 fold change [17] | log2 fold change [18] | log2 fold change [19] | log2 fold change [20]
1 | RHEB (UniProt Q15382) | 0.028 | 0.042 | 0.075 | -0.041 | 0.008 | 0.008 | -0.008 | -0.004 | -0.005 | 0.041 | 0.006 | -0.016 | -0.04 | -0.112 | -0.01 | 0.027 | -0.055 | -0.035 | -0.014 | 0.093
2 | RDH13 (UniProt Q8NBN7) | 0.019 | -0.004 | 0.082 | 0.01 | 0.127 | -0.024 | 0.005 | 0.007 | 0.05 | 0.007 | 0.012 | 0.03 | -0.054 | -0.031 | -0.061 | -0.184 | -0.029 | -0.057 | -0.051 | 0.111
3 | RAP1GDS1 isoform 5 (UniProt P52306) | 0.019 | -0.012 | -0.021 | -0.013 | 0.027 | 0.106 | -0.016 | -0.038 | -0.023 | -0.077 | -0.044 | -0.098 | 0.04 | 0.005 | -0.114 | -0.277 (active) | -0.005 | 0.067 | 0.011 | 0.008
4 | RHOA (UniProt P61586) | 0.028 | -0.029 | 0.012 | -0.052 | -0.094 | -0.161 | 0.114 | 0.018 | -0.05 | 0.01 | 0.108 | -0.015 | 0.047 | 0.251 | -0.034 | 0.063 | -0.07 | -0.023 | 0.002 | -0.007
5 | RAB3IL1 (UniProt Q8TBN0) | -0.007 | -0.007 | 0.057 | 0.005 | 0.019 | 0.019 | -0.02 | -0.039 | -0.004 | -0.013 | 0.018 | -0.009 | 0.018 | 0.064 | -0.036 | -0.014 | 0.057 | -0.029 | -0.004 | 0.037
6 | SEPTIN5 (UniProt Q99719) | 0.009 | 0.014 | 0.021 | 0.006 | 0.004 | 0.019 | -0.011 | 0.015 | -0.012 | 0.039 | 0.014 | -0.013 | -0.031 | -0.084 | -0.03 | 0.034 | -0.051 | -0.041 | -0.005 | 0.011
7 | RPL31 (UniProt P62899) | -0.145 | -0.174 | -0.444 | 0.055 | -0.052 | -0.02 | -0.047 | -0.011 | 0.087 | -0.215 | -0.168 | -0.021 | 0.138 | 0.1 | 0.052 | -0.013 | 0.14 | 0.273 | -0.006 | -0.625 (active)
8 | RIOK2 (UniProt Q9BVS4) | -0.081 | -0.064 | -0.149 | 0.097 | -0.043 | -0.055 | -0.01 | 0.055 | 0.035 | -0.209 | -0.061 | 0.013 | 0.465 (active) | 0.119 | 0 | -0.014 | 0.084 | 0.132 | -0.014 | -0.068
